# Measurements published in PubChem BioAssay (NCI).
# About 83,000 compounds went through this panel and 20% of them were active in at least one assay; those are over-represented in the sample as a whole.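 Percent growth is the endpoint: 0 to 100 indicates growth inhibition (40 means 60% inhibition), 0 means no net growth, and negative values indicate cell death.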 The source made the active and inactive calls. Rule for the calls: active = growth percent below 10; inactive = the rest.
# Test system: CCRF-CEM leukemia
# Experiment: NCI-60 one-dose screen, 48 h (100 = growth as untreated, 0 = no growth, -100 = all killed)
# Details: 10 µM unless noted
row,Compound,growth
1,COc1ccccc1-n1c(-c2cc(O)ccc2C)cn2c3c(=O)[nH]c(=O)n(C)c3nc12,114% (inactive)
2,COc1ccc(NC(=O)c2sc3nc(C)c(C(O)c4ccccc4)cc3c2N)cc1 (stereo unspecified),7.85% (active)
3,COc1cc(C2C3=C(COC3=O)N(CCO)c3cc4c(cc32)OCCO4)cc(OC)c1OC (stereo unspecified),13.2% (inactive)
4,C/C(=C(/c1ccc(Cl)cc1)c1ccc(OCCCN(C)C)cc1)c1ccc(Cl)cc1,73.3% (inactive)
5,O=C(CSc1nc2ccc([N+](=O)[O-])cc2[nH]1)Nc1ccc(Br)cc1,39.1% (inactive)
6,C[N+](C)(C/C=C/c1ccccc1)Cc1ccccc1,149% (inactive)
7,C/C(=C(\c1ccc(OCCN2CCCCCC2)cc1)c1ccc(OC(=O)Cc2ccccc2)cc1)c1ccc(Cl)cc1,6.31% (active)
8,COc1ccc2c(c1)c(-c1nonc1-c1c[nH]c3ccc(Br)cc13)cn2C,33.5% (inactive)
9,CCCCCCCCn1ccc2cc(NC(=O)Cn3cc(CN4CCN(CC)CC4)nn3)ccc21,-41.2% (active)
10,C#CC#CC#CC#CC#CC#CC#CC#CC[C@H]1OC[C@@H](COC(=O)O[C@@H](C(=O)O[C@H]2C[C@@]3(O)[C@@H](OC(=O)c4ccccc4)[C@@H]4[C@]5(OC(C)=O)CO[C@@H]5C[C@H](O)[C@@]4(C)C(=O)[C@H](OC(C)=O)C(=C2C)C3(C)C)[C@@H](NC(=O)c2ccccc2)c2ccccc2)O1,36.2% (inactive)
11,Cc1cc(C)cc(Nc2ccc([N+](=O)[O-])c(NCCN3CCOCC3)n2)c1,5.33% (active)
12,CCN=C1C=CC(=C(c2ccc(N(C)C)cc2)c2ccc(N(C)C)cc2)c2ccccc21,9.37% (active)
13,CCOC(=O)Cn1c(=O)c2c3ccccc3n(C)c2n2nnc(-c3ccccc3)c12,68.4% (inactive)
14,COc1ccc2[nH]cc(-c3nc(-c4cn(C)c5ccncc45)cs3)c2c1,-20.3% (active)
15,COc1ccc2nc(SCC(=O)Nc3ccccc3C)[nH]c2c1,87.5% (inactive)
16,CCCCNC1=C(OCC)C(=O)c2ccccc2C1=O,100% (inactive)
17,COc1ccc(C2=Nc3c/c(=C\c4c(O)[nH]c5cc(Cl)ccc45)ccc3=N2)cc1,54.8% (inactive)
18,Nc1ccc([N+](=O)[O-])cc1N=C/C=C/c1ccccc1,18.3% (inactive)
19,c1ccc(CNc2ccc3nc(CCC4CCCCC4)[nH]c3c2)cc1,59.2% (inactive)
20,COc1ccc2c(c1)c(-c1cc(-c3cn(C)c4ccc(OC)cc34)on1)cn2C,91.3% (inactive)
21,C#CC#CC#CC#CC#CC#CC#CC#CC[C@H]1OC[C@H](COC(=O)O[C@@H](C(=O)O[C@H]2C[C@@]3(O)[C@@H](OC(=O)c4ccccc4)[C@@H]4[C@]5(OC(C)=O)CO[C@@H]5C[C@H](O)[C@@]4(C)C(=O)[C@H](OC(C)=O)C(=C2C)C3(C)C)[C@@H](NC(=O)c2ccccc2)c2ccccc2)O1,26.7% (inactive)
22,Cc1ccc(-c2nc(C(Cl)Cl)nc3cc(C)nn23)cc1,32.5% (inactive)
23,O=C(Nc1nc(C(=O)N2CCN(C(c3ccccc3)c3ccccc3)CC2)cs1)c1ccc(NC2CCCCC2)c([N+](=O)[O-])c1,95% (inactive)
24,COc1cc(-c2nc3ccc(C)cc3[nH]2)ccc1OCC(=O)N=Nc1c(O)[nH]c2ccc(Cl)cc12,-39.1% (active)
25,C=C1C(=O)O[C@H]2[C@H]1CC/C(COC(=O)NCCCCCCCCNC(=O)OC/C1=C/CC[C@@]3(C)O[C@H]3[C@H]3OC(=O)C(=C)[C@@H]3CC1)=C\CC[C@@]1(C)O[C@@H]21,-47.3% (active)
26,Nc1c(C(=O)Nc2ccncc2)sc2nc3c(cc12)CCCCC3,54.4% (inactive)
